In PubChem BioAssay (NCATS):

Assay: qHTS profiling of the MIPE4 collection as inhibitors of Plasmodium falciparum (HB3) proliferation (AID 743347);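 note: plate controls were DMSO vehicle wells for no effect and artemisinin wells for full effect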
Conditions: P. falciparum HB3 in erythrocytes, SYBR Green DNA, 72 h; at 28.5 µM (top of the series) unless noted
Outline: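 Erythrocytes infected with P. falciparum (0.3% parasitemia, 2.5% hematocrit) incubated with compounds 72 h at 37 C, 5% CO2. Lysis with saponin/Triton buffer containing SYBR Green I, overnight at room temperature in the dark; DNA fluorescence (485/535 nm) normalised to 0.29 uM artemisinin and DMSO.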

Structure (SMILES)	growth, % of control
O=c1[nH]nc(OCCCc2ccc(Cl)cc2)c(NCc2cccnc2)c1Br	10.3%
CC[C@H]1OC(=O)[C@H](C)[C@@H](O[C@H]2C[C@@](C)(OC)[C@@H](O)[C@H](C)O2)[C@H](C)[C@@H](O[C@@H]2O[C@H](C)C[C@H](N(C)C)[C@H]2O)[C@](C)(O)C[C@H](C)C(=NOCOCCOC)[C@H](C)[C@@H](O)[C@]1(C)O	82.6%
NC(N)=Nc1nc(CSCCC(N)=NS(N)(=O)=O)cs1	92.7%
COc1cc2nc(-c3cc(F)ccc3O)nc(N[C@@H]3CNC[C@@H]3C(C)(C)O)c2cc1OC	3.61%
Cc1[nH]c(C=C2C(=O)Nc3ccc(S(=O)(=O)N(C)c4cccc(Cl)c4)cc32)c(C)c1C(=O)N1CCN(C)CC1	4.63%
C#CCN(C)CC1=Cc2ccccc2Oc2ccccc21	25.1%
CN(CC=CC#CC(C)(C)C)Cc1cccc2ccccc12	14.6%
CC(O)=C(C#N)C(=O)Nc1ccc(C(F)(F)F)cc1	83.8%
CC(C)C[C@@H](C(=O)N[C@H](C(=O)OC1CCCC1)c1ccccc1)[C@H](O)C(=O)NO	7.8%
COc1c(C)c2c(c(O)c1CC=C(C)CCC(=O)O)C(=O)OC2	7.33%
CC(C)CN(C[C@H](O)[C@H](Cc1ccccc1)NC(=O)O[C@H]1CCOC1)S(=O)(=O)c1ccc(N)cc1	42.8%
CC1(C)[C@H]2CC[C@]3(C)[C@@H](C(=O)C=C4[C@@H]5C[C@@](C)(C(=O)O)CC[C@]5(C)CC[C@]43C)[C@@]2(C)CC[C@@H]1O	87.6%
O=c1[nH]c(=O)n([C@H]2C[C@@H](O)[C@@H](CO)O2)cc1C(F)(F)F	36.7%
Nc1ncnc2c1ncn2[C@@H]1O[C@H](CO)[C@@H](O)[C@@H]1O	6.56%
O=C(c1ccc(C(=O)N2CCC(N3CCCC3)CC2)c(Nc2ccccc2)c1)N1CCC(N2CCCC2)CC1	82.3%
C[C@@H]1[C@H](O)[C@@H](C)C=CC=CC=CC=CC=CC=CC=C[C@H](O[C@@H]2O[C@H](C)[C@H](O)[C@H](N)[C@@H]2O)C[C@@H]2O[C@](O)(C[C@@H](O)C[C@@H](O)[C@H](O)CC[C@@H](O)C[C@@H](O)CC(=O)O[C@H]1C)C[C@H](O)[C@@H]2C(=O)O	29.7%
NS(=O)(=O)c1cc(Cl)c(Cl)c(S(N)(=O)=O)c1	98.5%
COc1cc(Cl)cn2c(-c3cccc(NC4CNC4)n3)cnc12	42.7%
CN1CCc2c(n(Cc3ccc(C(=O)NO)cc3)c3ccccc23)C1	4.11%
CC(C)C[C@@H](N)[C@H](O)C(=O)N[C@H](C(=O)N[C@H](C(=O)N[C@@H](CC(=O)O)C(=O)O)C(C)C)C(C)C	107%
CC1(C)C(N(O)C(=O)Nc2ccc(Cl)cc2)N(c2ccc(Cl)cc2)C(=O)N1CC(=O)NN=CC=Cc1ccc([N+](=O)[O-])o1 (stereo not given)	7.55%
Cc1cc(NC(=O)Nc2ccc(N(C)C)cc2)c2cc(F)cc(F)c2n1	10.1%
CCNC(=O)Nc1ccc(Oc2ncnc(N)c2C=NOC)cc1Cl	50.6%
C=C1c2cccc(O)c2C(O)=C2C(=O)[C@@]3(O)C(O)=C(C(N)=O)C(=O)[C@@H](N(C)C)[C@@H]3[C@@H](O)[C@H]12	15.6%
O=C(O)C1=CC(O)C(O)[C@H](O)C1 (stereo not given in full)	51.8%
CCCCCCCCCCCCCC(=O)N[C@H](CO)[C@H](O)c1ccc([N+](=O)[O-])cc1	24.3%
Cc1cc2nc3c(=O)[nH]c(=O)nc-3n(CC(O)C(O)C(O)CO)c2cc1C (stereo not given)	17.8%
N#Cc1c(N(CC(=O)O)CC(=O)O)sc(C(=O)O)c1CC(=O)O	105%
O=C(O)CCNc1cc(N2CCc3ccccc3CC2)nc(-c2ccccn2)n1	5.23%

Assay: High-throughput drug toxicity screening in the BPDCN cell line Gen2.2 (AID 1224824);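 note: cells exposed to compounds for 48 h before reading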
Conditions: Gen2.2 BPDCN cells; at 45.8 µM (top of the series) unless noted
Outline: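 Seed 500 exponentially growing Gen2.2 cells/well; add compounds by pin tool; incubate 48 h, 37 °C, 5% CO2; add CellTiter-Glo, 15 min RT; read luminescence. % activity vs DMSO (100%) and bortezomib (0%).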

Structure (SMILES)	cell viability, % of control (lower = more cytotoxic)
O=c1[nH]nc(OCCCc2ccc(Cl)cc2)c(NCc2cccnc2)c1Br	9.32%
CC[C@H]1OC(=O)[C@H](C)[C@@H](O[C@H]2C[C@@](C)(OC)[C@@H](O)[C@H](C)O2)[C@H](C)[C@@H](O[C@@H]2O[C@H](C)C[C@H](N(C)C)[C@H]2O)[C@](C)(O)C[C@H](C)C(=NOCOCCOC)[C@H](C)[C@@H](O)[C@]1(C)O	129%
NC(N)=Nc1nc(CSCCC(N)=NS(N)(=O)=O)cs1	171%
COc1cc2nc(-c3cc(F)ccc3O)nc(N[C@@H]3CNC[C@@H]3C(C)(C)O)c2cc1OC	4.14%
Cc1[nH]c(C=C2C(=O)Nc3ccc(S(=O)(=O)N(C)c4cccc(Cl)c4)cc32)c(C)c1C(=O)N1CCN(C)CC1	2.96%
C#CCN(C)CC1=Cc2ccccc2Oc2ccccc21	124%
Cc1ccccc1C(=O)c1ccc(Nc2ccc(Br)cc2N)cc1Cl	182%
CN(CC=CC#CC(C)(C)C)Cc1cccc2ccccc12	194%
CC(O)=C(C#N)C(=O)Nc1ccc(C(F)(F)F)cc1	75%
CC(C)C[C@@H](C(=O)N[C@H](C(=O)OC1CCCC1)c1ccccc1)[C@H](O)C(=O)NO	6.81%
COc1c(C)c2c(c(O)c1CC=C(C)CCC(=O)O)C(=O)OC2	94.4%
CC(C)CN(C[C@H](O)[C@H](Cc1ccccc1)NC(=O)O[C@H]1CCOC1)S(=O)(=O)c1ccc(N)cc1	149%
COc1ccc(-c2nc3ccc(C4=NNC(=O)CC4C)cc3[nH]2)cc1 (stereo not given)	263%
CCCCC(F)(F)[C@@]1(O)CC[C@H]2[C@H](CC(=O)[C@@H]2CCCCCCC(=O)O)O1	92.5%
CC1(C)[C@H]2CC[C@]3(C)[C@@H](C(=O)C=C4[C@@H]5C[C@@](C)(C(=O)O)CC[C@]5(C)CC[C@]43C)[C@@]2(C)CC[C@@H]1O	139%
O=c1[nH]c(=O)n([C@H]2C[C@@H](O)[C@@H](CO)O2)cc1C(F)(F)F	118%
Nc1ncnc2c1ncn2[C@@H]1O[C@H](CO)[C@@H](O)[C@@H]1O	108%
CC(NCCc1ccc(O)cc1)C(O)c1ccc(O)cc1 (stereo not given)	91%

Structure (SMILES)	cell viability, % of control (lower = more cytotoxic)
NC(=O)c1ncn([C@@H]2O[C@H](CO)[C@@H](O)[C@@H]2O)n1	109%
O=C(c1ccc(C(=O)N2CCC(N3CCCC3)CC2)c(Nc2ccccc2)c1)N1CCC(N2CCCC2)CC1	483%
C[C@@H]1[C@H](O)[C@@H](C)C=CC=CC=CC=CC=CC=CC=C[C@H](O[C@@H]2O[C@H](C)[C@H](O)[C@H](N)[C@@H]2O)C[C@@H]2O[C@](O)(C[C@@H](O)C[C@@H](O)[C@H](O)CC[C@@H](O)C[C@@H](O)CC(=O)O[C@H]1C)C[C@H](O)[C@@H]2C(=O)O	485%
NS(=O)(=O)c1cc(Cl)c(Cl)c(S(N)(=O)=O)c1	166%
COc1cc(Cl)cn2c(-c3cccc(NC4CNC4)n3)cnc12	91.4%
CN1CCc2c(n(Cc3ccc(C(=O)NO)cc3)c3ccccc23)C1	17.7%
CC(C)C[C@@H](N)[C@H](O)C(=O)N[C@H](C(=O)N[C@H](C(=O)N[C@@H](CC(=O)O)C(=O)O)C(C)C)C(C)C	128%
CC1(C)C(N(O)C(=O)Nc2ccc(Cl)cc2)N(c2ccc(Cl)cc2)C(=O)N1CC(=O)NN=CC=Cc1ccc([N+](=O)[O-])o1 (stereo not given)	3.85%
Cc1cc(NC(=O)Nc2ccc(N(C)C)cc2)c2cc(F)cc(F)c2n1	149%
CCNC(=O)Nc1ccc(Oc2ncnc(N)c2C=NOC)cc1Cl	52.6%
C=C1c2cccc(O)c2C(O)=C2C(=O)[C@@]3(O)C(O)=C(C(N)=O)C(=O)[C@@H](N(C)C)[C@@H]3[C@@H](O)[C@H]12	88.8%
CCCC1OC2C[C@@H]3[C@H]4CCC5=CC(=O)C=C[C@]5(C)[C@H]4C(O)C[C@]3(C)[C@]2(C(=O)CO)O1 (stereo not given in full)	12.2%
O=C(O)C1=CC(O)C(O)[C@H](O)C1 (stereo not given in full)	146%
CCCCCCCCCCCCCC(=O)N[C@H](CO)[C@H](O)c1ccc([N+](=O)[O-])cc1	1.84%
Cc1cc2nc3c(=O)[nH]c(=O)nc-3n(CC(O)C(O)C(O)CO)c2cc1C (stereo not given)	77.3%
N#Cc1c(N(CC(=O)O)CC(=O)O)sc(C(=O)O)c1CC(=O)O	5.77%
O=C(O)CCNc1cc(N2CCc3ccccc3CC2)nc(-c2ccccn2)n1	158%
CN1CCN(c2ncc(-c3cc(Cl)cc(Cl)c3Cl)c(N)n2)CC1	54.8%
